About 83,000 compounds went through this panel and 20% of them were active in at least one assay; those are over-represented in the sample as a whole.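 Testing used 96-well plates and a 48-hour single-concentration exposure. Example: -40 means 40% of the starting cells died.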 Active and inactive are the calls of the source. The calls were made as follows: active = growth percent below 10; inactive = the rest.
Experiments:
Experiment in all cases: NCI-60 one-dose screen, 48 h (100 = growth as untreated, 0 = no growth, -100 = all killed)
Details in all cases: 10 µM unless noted
[1] = tested on: SR leukemia
[2] = tested on: RPMI-8226 leukemia
[3] = tested on: OVCAR-8 ovarian
[4] = tested on: OVCAR-5 ovarian
[5] = tested on: OVCAR-4 ovarian
[6] = tested on: SK-OV-3 ovarian
[7] = tested on: IGROV1 ovarian
[8] = tested on: OVCAR-3 ovarian
[9] = tested on: NCI/ADR-RES ovarian
[10] = tested on: T-47D breast
[11] = tested on: BT-549 breast
[12] = tested on: MDA-MB-435 melanoma
[13] = tested on: SW-620 colon
[14] = tested on: MCF7 breast
[15] = tested on: HCT-116 colon
[16] = tested on: HCC-2998 colon
[17] = tested on: KM12 colon
[18] = tested on: HS 578T breast

Measured: growth

COc1cc(C(=O)/C=C/c2c(-c3cccs3)nc3ccccn23)cc(OC)c1OC
active: [2] -9.49% | [3] 9.84% | [6] 3.6% | [8] -36.5% | [9] -15.6% | [11] -16.9% | [13] 4.78% | [14] 7.96% | [15] -5.59% | [17] -25.6%
inactive: [1] 13.8% | [4] 18.4% | [5] 13.1% | [7] 13.1% | [10] 18.2% | [12] 11% | [16] 17.1%

CCOC(=O)c1cn2ncnc(Oc3ccc(NC(=O)NC4CC4)c(F)c3)c2c1C
inactive: [1] 84.6% | [2] 84.6% | [3] 99.7% | [4] 103% | [5] 69.7% | [6] 111% | [7] 99.3% | [8] 113% | [9] 99.3% | [10] 93.8% | [11] 103% | [12] 95.9% | [13] 96.2% | [14] 92.6% | [15] 76.9% | [16] 110% | [17] 101%

CC(C)CCC[C@@H](C)C1CCC2C3CCC4=C/C(=N/OCCN(C)C)CC[C@]4(C)C3CC[C@@]21C (stereo partly drawn)
inactive: [1] 62.2% | [2] 78.4% | [3] 104% | [4] 83.9% | [5] 88.5% | [6] 93.8% | [7] 48.9% | [8] 89.5% | [9] 89.6% | [10] 87.4% | [11] 90.5% | [12] 102% | [13] 91.1% | [14] 91.9% | [15] 83.9% | [16] 80.8% | [17] 87.4%

CC[C@@H](c1ccc2cc(OC)ccc2c1)C(C)(C)C(=O)F
inactive: [1] 112% | [2] 146% | [3] 94.8% | [4] 86.2% | [5] 109% | [6] 107% | [7] 28.3% | [8] 85.7% | [9] 77.5% | [10] 118% | [11] 19.9% | [12] 102% | [13] 94.6% | [14] 108% | [15] 85.6% | [16] 55.1% | [17] 107%

COc1ncc2cc1NS(=O)(=O)c1cccc(c1)C(=O)NCC1=CC=C(S1)c1ncnc3c1SC2=C3C
active: [1] -3.91% | [2] -31.3% | [4] -26.2% | [5] -24.1% | [6] 5.33% | [7] -24.5% | [8] -73.1% | [10] -29% | [11] -52.7% | [12] -28.6% | [13] 3.04% | [14] -12.5% | [15] -31.8% | [16] -43.1% | [17] -62.1%
inactive: [3] 20.6% | [9] 10.6%

Nc1c(C(=O)Nc2cccc3ncccc23)sc2nc3c(cc12)C(=O)CCC3
inactive: [1] 41.4% | [2] 59.6% | [3] 78.9% | [4] 69.8% | [5] 71.1% | [6] 21.3% | [7] 59% | [9] 72.8% | [10] 49.3% | [11] 55.2% | [13] 39.1% | [14] 25.2% | [15] 44.1% | [16] 75.8% | [17] 46.5%
active: [18] 5.47% | [12] -18.2%

CC(/C=C1\SC(=S)N(CC(=O)NC(Cc2c[nH]c3ccccc23)C(=O)O)C1=O)=C\c1ccccc1 (stereo not drawn)
inactive: [1] 108% | [2] 105% | [3] 100% | [4] 102% | [5] 101% | [6] 105% | [7] 101% | [8] 108% | [9] 103% | [10] 106% | [11] 105% | [12] 104% | [13] 104% | [14] 94.8% | [15] 112% | [16] 103% | [17] 107%

CN1CCCc2cc(/C=C3/SC(=S)N(CCc4ccc(O)cc4)C3=O)ccc21
inactive: [1] 32.9% | [2] 49.5% | [3] 96.6% | [4] 108% | [5] 87.2% | [6] 111% | [7] 76% | [8] 88.2% | [9] 83.3% | [10] 84% | [11] 84.9% | [12] 17.5% | [13] 85% | [14] 72.2% | [15] 89.3% | [16] 106% | [17] 48.7%

COc1ccc(C2CC(c3ccc4c(c3)OCO4)=Nc3c(N)ncnc3N2)cc1 (stereo not drawn)
inactive: [1] 86.4% | [2] 55.7% | [3] 103% | [4] 82.9% | [5] 102% | [6] 103% | [7] 104% | [18] 103% | [9] 92.3% | [10] 84.9% | [11] 118% | [12] 105% | [13] 95.9% | [14] 90.6% | [15] 98.5% | [16] 92.4% | [17] 100%
